From PubChem BioAssay
This is a sample that favours compounds with a hit; in the whole collection about 3.3% have one here.
TLR4 MyD88 comp: inhibitors of TLR4-MyD88 association in cells, primary screen, cell-based, HeLa CL3-4, BLA complementation, FRET ratio; actives 0.18% (n = 200,000); AID 861, 2007; HeLa CL3-4 TLR4/MyD88 BLA complementation; inhibition, % at 8.4 µM; in the data active = inhibition above about 25%;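 also: 0% = vehicle and 100% = reference inhibitor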
NOD2 RIPK2 PPI: NOD2-RIPK2 binding disruptors in cells, primary screen, fluorescence, CHO cells, BLA complementation; actives 0.38% (n = 360,000); inhibition, % at 4.98 µM; CCF4 ratio; Receptor-interacting serine/threonine-protein kinase 2 (Homo sapiens), O43353; in the data active = inhibition above about 21%;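 also: 0% = vehicle only and 100% = reference blocker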
PRMT1 FP inh: PRMT1 methyltransferase inhibitors, primary screen, biochemical, fluorescence polarization | actives 1.3% (n = 370,000) | Protein arginine N-methyltransferase 1 (Homo sapiens), Q99873 | AID 652257, 2013 | inhibition, % at 2.79 µM | recombinant PRMT1, activity-based probe fluorescence polarization;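 active = inhibition above about 21% made by adding two undisclosed values, limit read from the data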
rCAG RNA binder: binders of r(CAG) RNA repeats, primary screen, biochemical, fluorescence | inhibition, % at 3 µM | actives 1.3% (n = 370,000) | r(CAG) RNA repeat, TO-PRO-1 dye displacement fluorescence;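 active = inhibition above the plate cutoff, the mean of all test compounds on that plate plus 3 SD, cut at about 35% in these data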;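 also: 0% = DMSO alone and 100% = 100 µM mitoxantrone as full dye displacement; higher means more dye released from RNA so lower well fluorescence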
TLR9-MyD88 block: inhibitors of TLR9-MyD88 association in cells, primary screen, cell-based, CHO, BLA complementation, fluorescence; inhibition, % at 4.98 µM; CCF4 FRET ratio; AID 504734, 2011; actives 0.21% (n = 340,000);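 active = inhibition above the mean over all tested compounds plus 3 SD, cut at about 21% in these data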;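 also: 0% = DMSO only wells and 100% = clavulanate BLA inhibitor control wells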
ABHD5-PLIN5 inh: ABHD5-PLIN5 interaction inhibitors, primary screen, cell lysate, split luciferase complementation, luminescence; Perilipin-5 (Homo sapiens) + 1-acylglycerol-3-phosphate O-acyltransferase ABHD5 (Homo …; Split G. princeps luciferase complementation, 4 h; inhibition, % at 4 µM; actives 0.78% (n = 360,000); AID 602281, 2012;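 active = inhibition above the mean inhibition across every tested compound plus 3 SD, cut at about 22% in these data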;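 also: 0% = DMSO only wells and the 100% control is not disclosed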
Target sequence (Q00G26 whole entry, looked up): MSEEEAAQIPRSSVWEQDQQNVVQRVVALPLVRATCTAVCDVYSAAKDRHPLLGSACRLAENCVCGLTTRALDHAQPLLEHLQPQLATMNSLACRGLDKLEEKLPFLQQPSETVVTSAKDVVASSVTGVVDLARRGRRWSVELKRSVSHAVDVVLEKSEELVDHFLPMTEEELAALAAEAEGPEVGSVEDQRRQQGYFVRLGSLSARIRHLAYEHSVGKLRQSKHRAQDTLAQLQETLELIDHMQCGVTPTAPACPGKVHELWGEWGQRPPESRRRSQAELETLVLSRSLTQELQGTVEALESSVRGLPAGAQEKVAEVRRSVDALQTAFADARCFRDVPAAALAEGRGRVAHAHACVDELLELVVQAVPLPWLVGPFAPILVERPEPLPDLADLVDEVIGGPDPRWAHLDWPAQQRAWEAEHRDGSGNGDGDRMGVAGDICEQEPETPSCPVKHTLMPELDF
Target sequence (Q8WTS1 whole entry, looked up): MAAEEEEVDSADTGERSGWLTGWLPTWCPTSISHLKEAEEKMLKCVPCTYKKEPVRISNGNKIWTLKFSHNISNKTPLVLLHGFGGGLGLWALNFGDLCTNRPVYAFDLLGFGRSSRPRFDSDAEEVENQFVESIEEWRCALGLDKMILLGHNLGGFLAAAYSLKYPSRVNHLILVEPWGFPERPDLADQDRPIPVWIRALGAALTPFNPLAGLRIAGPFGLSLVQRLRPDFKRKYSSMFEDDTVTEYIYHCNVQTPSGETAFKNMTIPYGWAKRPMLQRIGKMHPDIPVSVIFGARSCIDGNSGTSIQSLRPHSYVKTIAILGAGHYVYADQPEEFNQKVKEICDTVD
PRMT1 inh conf: PRMT1 methyltransferase inhibitors, confirmation, biochemical, fluorescence polarization, triplicate | shares compounds with PRMT1 FP inh | recombinant His-PRMT1, activity-based probe fluorescence polarization | inhibition, % at 2.79 µM | actives 42% (n = 3,300);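 active = mean inhibition across replicates above the hit cutoff derived for the earlier primary screen, cut at about 22% in these data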
An asterisk follows results filed as active.

Cc1c(Cl)c(C(F)F)nn1CC(=O)NC1C(=O)N2C(C(=O)O)=C(CSc3nnnn3C)CSC12 (stereo not given) was read as TLR4 MyD88 comp -8, NOD2 RIPK2 PPI 8, PRMT1 FP inh 35*, rCAG RNA binder 20, TLR9-MyD88 block -1, ABHD5-PLIN5 inh 12 and PRMT1 inh conf 20.
For COc1ccc(CCC(=O)N/N=C/c2ccc3c(c2)OCO3)cc1 the results were NOD2 RIPK2 PPI -1, PRMT1 FP inh 0, rCAG RNA binder -4, TLR9-MyD88 block -1 and ABHD5-PLIN5 inh -2.
For C[C@H](CO)N1C[C@H](C)[C@@H](CN(C)Cc2ccc3c(c2)OCO3)Oc2c(NC(=O)C3CCCCC3)cccc2C1=O the results were NOD2 RIPK2 PPI 2, PRMT1 FP inh -1, rCAG RNA binder 6, TLR9-MyD88 block -6 and ABHD5-PLIN5 inh 9.
C#CCOCCOCCOCCNc1nc(N2CCN(C(=O)Cn3cc(CC(C)O)nn3)CC2)nc(N2CCN(C(=O)[C@H](C)n3cc(CCCN=C(N)N)nn3)CC2)n1 (stereo not given in full) was read as TLR4 MyD88 comp -5.
Screening Cc1nc(NC(N)=S)sc1C(=O)Nc1ccccc1 returned TLR4 MyD88 comp 6, NOD2 RIPK2 PPI -3, PRMT1 FP inh 1, rCAG RNA binder 8, TLR9-MyD88 block 5 and ABHD5-PLIN5 inh -14.
Screening Cc1ccc(S(=O)(=O)NCCC(=O)Nc2ccncc2)cc1C returned NOD2 RIPK2 PPI 2, PRMT1 FP inh -4, rCAG RNA binder -3, TLR9-MyD88 block 11 and ABHD5-PLIN5 inh -1.
For Cc1cn2c(=O)c3ncn(C4OC(CO)C(O)C4O)c3n(C)c2n1 (stereo not given) the results were PRMT1 FP inh -3 and rCAG RNA binder 0.
COc1ccc(OC)c(-n2c(-c3cc(-c4ccc(F)cc4)n[nH]3)n[nH]c2=S)c1 was read as TLR4 MyD88 comp -17, NOD2 RIPK2 PPI -11, PRMT1 FP inh 35*, rCAG RNA binder 27, TLR9-MyD88 block 0, ABHD5-PLIN5 inh -2 and PRMT1 inh conf 6.
`CC(=O)Nc1ccc(C(=O)NCCCSc2ccccc2)cc1` gave NOD2 RIPK2 PPI -2, PRMT1 FP inh -2, rCAG RNA binder -4, TLR9-MyD88 block 0 and ABHD5-PLIN5 inh 1.
For O=C(Nc1cccc(Cl)c1)Nc1nccs1 the results were TLR4 MyD88 comp 10, NOD2 RIPK2 PPI 0, PRMT1 FP inh -1, rCAG RNA binder 11, TLR9-MyD88 block -4 and ABHD5-PLIN5 inh -3.
CCCN(C(=O)c1cc(-c2ccco2)nc2ccccc12)c1c(N)n(Cc2ccccc2)c(=O)[nH]c1=O was read as NOD2 RIPK2 PPI -2, PRMT1 FP inh 33*, rCAG RNA binder 21, TLR9-MyD88 block -1, ABHD5-PLIN5 inh 13 and PRMT1 inh conf 6.
Nc1[nH]c(C(=O)c2ccccc2)c(-c2ccccn2)c1C(=O)c1c[nH]c2ccc(Br)cc12 was read as PRMT1 FP inh 27* and PRMT1 inh conf 2.
O=C(O)c1cc(N/N=C/C=C/c2ccccc2[N+](=O)[O-])ccc1Cl was read as NOD2 RIPK2 PPI -11, PRMT1 FP inh 2, rCAG RNA binder 24, TLR9-MyD88 block 1 and ABHD5-PLIN5 inh 7.
O=C(Nc1nccs1)C(Br)C(Br)c1ccccc1 (stereo not given) was read as NOD2 RIPK2 PPI 2, PRMT1 FP inh 65*, rCAG RNA binder 2, TLR9-MyD88 block -8, ABHD5-PLIN5 inh 15 and PRMT1 inh conf 59*.
Screening C[C@H]1O[C@@H](n2cc(F)c(=O)[nH]c2=O)[C@H](O)[C@@H]1O returned NOD2 RIPK2 PPI -15, PRMT1 FP inh 8, rCAG RNA binder 0, TLR9-MyD88 block 2 and ABHD5-PLIN5 inh -2.
Oc1c(C=Nc2cccc3cccnc23)sc2ccccc12 was read as TLR4 MyD88 comp 8, PRMT1 FP inh 31*, rCAG RNA binder -9 and PRMT1 inh conf 32*.
`CCOC(=O)C1CCN(C(=O)COc2ccc(S(=O)(=O)N3CCCC3)cc2C)CC1` gave TLR4 MyD88 comp 14, NOD2 RIPK2 PPI -12, PRMT1 FP inh 0, rCAG RNA binder -6, TLR9-MyD88 block 3 and ABHD5-PLIN5 inh -4.
`Cc1ccc(CNC(=O)CCS(=O)(=O)c2cc(Br)cc3c2N(C(=O)C2CC2)CC3)o1` gave TLR4 MyD88 comp -5, NOD2 RIPK2 PPI 1, PRMT1 FP inh 48*, rCAG RNA binder 5, TLR9-MyD88 block -8, ABHD5-PLIN5 inh 14 and PRMT1 inh conf 3.
`O=C(NNc1nc2cc3c(cc2s1)OCCO3)c1ccc(F)cc1` gave TLR4 MyD88 comp -4, NOD2 RIPK2 PPI 4, PRMT1 FP inh 33*, rCAG RNA binder 5, TLR9-MyD88 block -17, ABHD5-PLIN5 inh -6 and PRMT1 inh conf -1.
`O=C(O)c1ccccc1SC1CC(=O)N(c2cccc3ccccc23)C1=O` (stereo not given) gave NOD2 RIPK2 PPI -3, PRMT1 FP inh 84*, rCAG RNA binder 10, TLR9-MyD88 block 5, ABHD5-PLIN5 inh 7 and PRMT1 inh conf 51*.
For CN1CCCC(OC(=O)c2ccc(S(=O)(=O)N(C)C)cc2)C1 (stereo not given) the results were NOD2 RIPK2 PPI -2, PRMT1 FP inh 34*, rCAG RNA binder 2, TLR9-MyD88 block -3, ABHD5-PLIN5 inh -6 and PRMT1 inh conf -1.
Screening O=C(CSc1nc2cc(S(=O)(=O)N3CCOCC3)ccc2o1)NC1CCCc2ccccc21 (stereo not given) returned TLR4 MyD88 comp 7, NOD2 RIPK2 PPI 4, PRMT1 FP inh 30*, rCAG RNA binder 5, TLR9-MyD88 block -3, ABHD5-PLIN5 inh 5 and PRMT1 inh conf 25*.
`Cc1ccc(C(=O)NCCCN2CCN(CCCNC(=O)c3ccc(C)cc3)CC2)cc1` gave NOD2 RIPK2 PPI -11, PRMT1 FP inh 1, rCAG RNA binder -9, TLR9-MyD88 block -5 and ABHD5-PLIN5 inh 4.
`O=c1c2ccccc2sn1-c1cc(S(=O)(=O)N2CCOCC2)ccc1N1CCCC1` gave TLR4 MyD88 comp 4, NOD2 RIPK2 PPI -8, PRMT1 FP inh 88*, rCAG RNA binder 4, TLR9-MyD88 block -2, ABHD5-PLIN5 inh 13 and PRMT1 inh conf 80*.
`CCCc1c(O)nc(SCC(=O)NCCc2ccc(OC)c(OC)c2)[nH]c1=O` gave TLR4 MyD88 comp 4, NOD2 RIPK2 PPI -1, PRMT1 FP inh -2, rCAG RNA binder 1, TLR9-MyD88 block 10 and ABHD5-PLIN5 inh 0.
Cc1ccc(CNC(=O)CSc2nccn(-c3ccc(C)c(F)c3)c2=O)cc1 was read as NOD2 RIPK2 PPI -4, PRMT1 FP inh 37*, rCAG RNA binder -2, TLR9-MyD88 block -9, ABHD5-PLIN5 inh -24 and PRMT1 inh conf 19.
